SRC3 inh: SRC3 coactivator transcriptional activity inhibitors, primary screen, cell-based, luminescence; Nuclear receptor coactivator 3 (Homo sapiens), Q9Y6Q9; HEK293 GAL4-SRC3 luciferase reporter; inhibition, % at 3.6 µM; actives 0.17% (n = 360,000); AID 588352, 2011;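 active = inhibition above a per-campaign cutoff, the mean of all compounds plus 3 SD, cut at about 60% in these data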;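 also: 0% = DMSO-treated cells and 100% = gossypol-treated cells at 36 µM; higher means less SRC3-driven luciferase light from the GAL4 reporter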
Target sequence (Q9Y6Q9 whole entry, looked up, the tested form may be a part): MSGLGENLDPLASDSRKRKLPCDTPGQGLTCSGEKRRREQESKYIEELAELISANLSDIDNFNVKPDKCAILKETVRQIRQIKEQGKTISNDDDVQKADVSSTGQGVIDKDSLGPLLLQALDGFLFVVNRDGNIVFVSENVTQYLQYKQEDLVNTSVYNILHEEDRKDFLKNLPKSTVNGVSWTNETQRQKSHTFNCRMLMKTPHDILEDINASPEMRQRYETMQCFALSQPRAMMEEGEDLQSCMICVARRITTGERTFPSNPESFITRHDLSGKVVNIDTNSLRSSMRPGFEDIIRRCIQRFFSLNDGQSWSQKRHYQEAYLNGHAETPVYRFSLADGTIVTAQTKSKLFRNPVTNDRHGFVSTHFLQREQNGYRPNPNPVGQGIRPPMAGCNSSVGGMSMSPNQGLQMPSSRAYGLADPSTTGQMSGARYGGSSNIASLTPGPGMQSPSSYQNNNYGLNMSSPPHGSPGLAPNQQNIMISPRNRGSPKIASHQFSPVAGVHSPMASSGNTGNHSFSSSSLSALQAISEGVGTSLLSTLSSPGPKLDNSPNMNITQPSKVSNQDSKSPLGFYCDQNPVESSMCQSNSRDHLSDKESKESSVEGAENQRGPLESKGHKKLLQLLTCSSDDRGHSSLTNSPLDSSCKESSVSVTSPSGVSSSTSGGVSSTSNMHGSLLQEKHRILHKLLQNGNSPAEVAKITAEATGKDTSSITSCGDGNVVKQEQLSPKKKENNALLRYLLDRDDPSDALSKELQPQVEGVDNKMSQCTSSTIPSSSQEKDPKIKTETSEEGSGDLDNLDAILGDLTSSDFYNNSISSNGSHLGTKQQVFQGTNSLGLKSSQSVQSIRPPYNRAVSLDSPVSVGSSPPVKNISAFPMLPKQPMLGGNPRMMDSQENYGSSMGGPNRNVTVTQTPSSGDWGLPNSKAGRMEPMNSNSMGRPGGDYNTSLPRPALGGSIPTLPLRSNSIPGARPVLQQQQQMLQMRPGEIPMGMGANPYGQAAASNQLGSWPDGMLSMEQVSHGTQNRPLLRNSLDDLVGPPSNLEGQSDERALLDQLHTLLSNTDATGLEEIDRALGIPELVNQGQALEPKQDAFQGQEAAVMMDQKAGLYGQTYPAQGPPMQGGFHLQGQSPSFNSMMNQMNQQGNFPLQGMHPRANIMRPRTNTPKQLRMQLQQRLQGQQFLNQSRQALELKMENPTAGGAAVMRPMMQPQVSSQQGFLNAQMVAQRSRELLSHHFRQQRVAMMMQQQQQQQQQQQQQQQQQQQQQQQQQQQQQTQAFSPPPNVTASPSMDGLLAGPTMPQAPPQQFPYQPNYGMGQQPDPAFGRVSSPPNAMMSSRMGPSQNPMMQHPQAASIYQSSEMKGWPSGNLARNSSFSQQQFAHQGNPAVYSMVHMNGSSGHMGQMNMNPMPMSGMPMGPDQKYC
NR5A2 inv ag: LRH-1 (NR5A2) inverse agonists, primary screen, cell-based, luminescence, HEK293T, StAR-luciferase reporter; LRH-1 transfected, 24 h; inhibition, % at 3.6 µM; actives 0.13% (n = 360,000);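 active = inhibition above the mean inhibition of all tested compounds plus 3 SD, cut at about 73% in these data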;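 also: 0% = DMSO wells and 100% = reporter-only cells lacking LRH-1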
Gli-Sufu block: Gli-Sufu pathway antagonists, primary screen, luciferase luminescence, Sufu-KO-LIGHT cells, uHTS | inhibition, % at 5 µM | actives 0.74% (n = 340,000) | AID 588413, 2011 | Sufu-KO-LIGHT fibroblasts, Gli luciferase reporter luminescence;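 active = inhibition above about 55%, limit read from the data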;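 also: 0% = DMSO-treated cells and 100% = wells with medium but no cells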
NR2F2 inh: NR2F2 transcriptional activity inhibitors, primary screen, cell-based, luciferase reporter, HEK293T, luminescence | HEK293T NGFI-A luciferase reporter | COUP transcription factor 2 (Homo sapiens), P24468 | actives 0.7% (n = 370,000) | inhibition, % at 8.6 µM;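 active = inhibition above a per-plate cutoff, mean inhibition of test wells between control levels plus 3 SD, cut at about 38% in these data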;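 also: cells cotransfected with COUP-TFII expression vector driving the NGFI-A reporter; 0% = median of COUP-TF2 test wells and 100% = reporter-only cells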
NCOA1 inh: SRC1 coactivator transcriptional activity inhibitors, primary screen, cell-based, luminescence | HEK293 GAL4-SRC1 luciferase reporter | inhibition, % at 3.6 µM | AID 588354, 2011 | actives 0.12% (n = 360,000) | Nuclear receptor coactivator 1 (Homo sapiens), Q15788;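 active = inhibition above the campaign mean plus 3 SD, with each screening campaign given its own cutoff, cut at about 60% in these data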;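 also: 0% = DMSO treated cells and 100% = gossypol at 36 µM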
SRC2 inh: inhibition of GAL4-SRC2 driven luciferase reporter, primary screen, SRC2 inhibitor project, cell-based, luminescence; Nuclear receptor coactivator 2 (Homo sapiens), Q15596; inhibition, % at 9 µM; AID 651957, 2012; HEK293 GAL4-SRC2 luciferase reporter; actives 0.17% (n = 370,000);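 active = inhibition above the mean inhibition of all tested compounds plus 3 SD, set per campaign, cut at about 52% in these data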;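 also: 0% = DMSO treated cells and 100% = cells given Gossypol at 36 µM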
Gal4-VP16 ctr: Gal4-VP16 luciferase reporter inhibitors, counter-screen for COUP-TFII antagonist project, cell-based, luminescence, HEK293 | shares compounds with NR2F2 inh | inhibition, % at 8.5 µM | actives 25% (n = 2,500) | AID 687007, 2013; in the data active = inhibition above about 13%
COUP-TFII conf: NR2F2 transcriptional activity inhibitors, confirmation, cell-based, luciferase reporter, HEK293, triplicate; shares compounds with NR2F2 inh; actives 45% (n = 2,500); HEK293 NGFI-A luciferase reporter, luminescence; inhibition, % at 8.5 µM; AID 687008, 2013;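 active = mean inhibition over three repeats above a set limit taken from the earlier primary screen, cut at about 38% in these data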;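 also: 100% = cells given the luciferase reporter alone without the COUP-TF2 vector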
Starred values were filed as active, the others as inactive. Compounds with a hit are over-represented: about 1.3% of the library has one in this group of screens.

For CCOC(=O)[C@@]12CCCC=C1N(CCc1ccc(Cl)cc1)C(=O)[C@H]2CC(=O)N1CCCC1 the results were NR2F2 inh 44*, SRC2 inh 8, Gal4-VP16 ctr 7 and COUP-TFII conf 40*.
Screening O=C(Nc1c(-c2ccccc2)nc2ncccn12)c1ccc(F)cc1 returned NR2F2 inh 0 and SRC2 inh -8.
Cc1cccc(/C=N/NC(=O)c2cc(Br)ccc2O)n1 was read as SRC3 inh -37, NR5A2 inv ag -30, Gli-Sufu block -1, NR2F2 inh -9, NCOA1 inh -19 and SRC2 inh -9.
`C=CCN1[C@H](C)[C@H](c2ccccc2)Oc2cc(Br)ccc2S1(=O)=O` gave NR2F2 inh -9 and SRC2 inh 22.
C=CCN1[C@@H](C)[C@H](c2ccccc2)Oc2cccc(N3CCCC3)c2S1(=O)=O was read as NR2F2 inh -2 and SRC2 inh -3.
Screening CCN(CC)S(=O)(=O)c1cc(NC(=O)Cc2ccc(S(=O)(=O)N3CCOCC3)s2)ccc1Cl returned SRC3 inh 22, NR5A2 inv ag 25, Gli-Sufu block 10, NR2F2 inh 64*, NCOA1 inh 14, SRC2 inh 32, Gal4-VP16 ctr 3 and COUP-TFII conf 30.
Screening Cc1ccc(-c2cc3c(N=O)c4ccccc4c-3n[nH]2)cc1 returned SRC3 inh 73*, NR5A2 inv ag 42, Gli-Sufu block 59*, NR2F2 inh 84*, NCOA1 inh 69*, SRC2 inh 61*, Gal4-VP16 ctr 37* and COUP-TFII conf 86*.
For Cc1ccc(CN2CCNC(=O)C2CC(=O)N(C)CCc2ccccc2)cc1 (stereo not drawn) the results were SRC3 inh -3, NR5A2 inv ag -3, Gli-Sufu block 22, NR2F2 inh 8, NCOA1 inh -25 and SRC2 inh 23.
`CC1CCN(S(=O)(=O)c2cc(C(=O)N3CCN(c4ccccc4)CC3)ccc2Br)CC1` gave SRC3 inh 0, NR5A2 inv ag 2, NR2F2 inh 47*, NCOA1 inh 9, SRC2 inh 4, Gal4-VP16 ctr 9 and COUP-TFII conf 45*.
`CN(C)c1ccc(-c2ccnc3c2CC(C)(C(=O)NCc2ccco2)O3)cc1` (stereo not drawn) gave SRC3 inh -8, NR5A2 inv ag 27, NR2F2 inh 49*, NCOA1 inh 3, SRC2 inh 14, Gal4-VP16 ctr -10 and COUP-TFII conf 12.
Screening CC(=O)N1CCc2cc(S(=O)(=O)NC3CCN(C(=O)OCc4ccccc4)CC3)ccc21 returned NR2F2 inh 61*, SRC2 inh 18, Gal4-VP16 ctr -11 and COUP-TFII conf 20.
CCOc1ccc(-c2cc(CCCC(=O)Nc3cccc(OC)c3)no2)cc1 was read as SRC3 inh 0, NR5A2 inv ag 43, Gli-Sufu block 5, NR2F2 inh 42*, NCOA1 inh 5, SRC2 inh 55*, Gal4-VP16 ctr 2 and COUP-TFII conf 16.
Screening CCc1ccc(/C=C2\SC(=S)N(CCC(=O)Nc3cc(C)on3)C2=O)cc1 returned SRC3 inh 19, NR5A2 inv ag 3, Gli-Sufu block -13, NR2F2 inh 10, NCOA1 inh 11 and SRC2 inh 48.
For COC(=O)[C@]12C[C@H](CC(=O)N3CCSCC3)C(=O)N(CCC3=CCCCC3)C1=C[C@H](C1CCCC1)O[C@@H]2C the results were NR2F2 inh 19 and SRC2 inh -6.
For Cc1nc(N)nc(Nc2ccc(Cl)cc2)c1Br the results were SRC3 inh -42, NR5A2 inv ag -16, Gli-Sufu block -4, NR2F2 inh 8, NCOA1 inh -27 and SRC2 inh -17.
Screening CC(C)CCCCCCCCCCCCC(=O)NCC(=O)NC1C(C)OC(Nc2ncnc3nc[nH]c23)C(O)C1O (stereo not drawn) returned SRC3 inh 91*, NR5A2 inv ag 88*, Gli-Sufu block 70*, NR2F2 inh 78*, NCOA1 inh 87*, SRC2 inh 40, Gal4-VP16 ctr 14* and COUP-TFII conf 82*.
For CN(Cc1ccccc1)C(=O)OCc1cn(Cc2cccc(F)c2)nn1 the results were NR2F2 inh -22 and SRC2 inh -28.
For O=C(Nc1ccccc1)c1ccc(CN2CCc3ccccc3C2)cc1 the results were SRC3 inh -16, NR5A2 inv ag 5, Gli-Sufu block -3, NR2F2 inh 35, NCOA1 inh -1 and SRC2 inh -13.
Screening CC(C)c1[nH]nc2c1C(c1ccccc1)N(Cc1ccccc1)C2=O (stereo not drawn) returned NR2F2 inh -4 and SRC2 inh 0.
CCOC(=O)c1[nH]c2ccccc2c1NC(=O)CN1CCCCC1 was read as SRC3 inh 13, NR5A2 inv ag 18, Gli-Sufu block 7, NR2F2 inh -3, NCOA1 inh -4 and SRC2 inh 8.
CCCCCCCCN1C(=O)[C@@H](CC(=O)N2CCN(C(=O)C3CC3)CC2)C[C@@]2(C(=O)OC)C1=C[C@H](C(C)(C)C)O[C@@H]2C was read as NR2F2 inh 15 and SRC2 inh 3.
CCOc1ccc(-c2cc(CCCC(=O)NCCCOC)no2)cc1 was read as SRC3 inh 4, NR5A2 inv ag 15, Gli-Sufu block 10, NR2F2 inh 59*, NCOA1 inh 3, SRC2 inh 69*, Gal4-VP16 ctr 23* and COUP-TFII conf 3.
